# Data reported in PubChem BioAssay.
# The source made the active and inactive calls. Unless noted, no stated cut-off is given here; in the data, active means inhibition above about 80%; inactive means the rest.
# Tests used:
# [1] = LFS_MB_P medulloblastoma growth inhibition, cell-based, chromothripsis tumors, cisplatin or BGB combos (AID 1671449); conditions: LFS_MB_P medulloblastoma cells;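 further: cells exposed for 96 hours; 0% = vehicle DMSO and 100% = killing by high DMSO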
# [2] = HDN33 neuroblastoma growth inhibition, cell-based, chromothripsis tumors, cisplatin or BGB combos (AID 1671450); conditions: HDN33 neuroblastoma cells, stronger effect = higher value;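 further: cells exposed to compound for four days; 0% = vehicle DMSO and 100% = cell killing by high DMSO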
# [3] = ICB984 medulloblastoma cell growth inhibition, synergistic combos for chromothripsis tumors, cisplatin or BGB combos (AID 1671451; call rule not given here;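 further: cells exposed for 96 hours before readout; 0% = vehicle DMSO and 100% = killing by high DMSO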); conditions: ICB984 medulloblastoma cells, drug combinations, stronger effect = higher value
# [4] = LFS_MB_1R medulloblastoma cell growth inhibition, synergistic combos for chromothripsis tumors, cisplatin or BGB combos (AID 1671452); conditions: LFS_MB_1R medulloblastoma cells, stronger effect = higher value;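 further: cells exposed for 96 hours before readout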
# [5] = HTB85 osteosarcoma cell growth inhibition, synergistic combos for chromothripsis tumors, BGB or cisplatin IC20 combos (AID 1671453); conditions: HTB85 osteosarcoma cells, drug combinations, stronger effect = higher value;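 further: cells exposed for 96 hours before readout; 0% = vehicle DMSO and 100% = high DMSO killing control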
# [6] = CRL2098 osteosarcoma cell growth inhibition, synergistic combos for chromothripsis tumors, BGB or cisplatin IC20 combos (AID 1671454); conditions: CRL2098 osteosarcoma cells, drug combinations, stronger effect = higher value;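 further: cells exposed for 96 h before readout; 0% = vehicle DMSO and 100% = killing by high DMSO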
# [7] = HD-MB03 medulloblastoma cell growth inhibition, synergistic combos for chromothripsis tumors, BGB or cisplatin IC20 combos (AID 1671455; in the data active means inhibition above about 83%;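 further: 0% = vehicle DMSO and 100% = high DMSO as cytotoxic control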); conditions: HD-MB03 medulloblastoma cells, stronger effect = higher value
# [8] = UWB1.289 ovarian carcinoma cell growth inhibition, synergistic combos for chromothripsis tumors, BGB or cisplatin combos (AID 1671456); conditions: UWB1.289 ovarian carcinoma cells, stronger effect = higher value;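 further: cells exposed to compound for four days; 0% = vehicle DMSO and 100% = killing by high DMSO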
# [9] = LFS_MB_2R medulloblastoma cell growth inhibition, synergistic combos for chromothripsis tumors, cisplatin combos (AID 1671457); conditions: LFS_MB_2R medulloblastoma cells, stronger effect = higher value;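 further: cells exposed to compound for four days before readout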
# [10] = MDA-MB-436 breast carcinoma cell growth inhibition, synergistic combos for chromothripsis tumors, BGB or cisplatin combos (AID 1671458; call rule not given here;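 further: cells exposed for 96 hours; 0% = vehicle DMSO and 100% = killing by high DMSO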); conditions: MDA-MB-436 breast carcinoma growth inhibition, drug combinations, stronger effect = higher value
# [11] = UWB1.289_BRCA1 ovarian cancer growth, cell-based, BGB or cisplatin combinations (AID 1671459); conditions: UWB1.289 BRCA1 ovarian carcinoma, drug combinations, stronger effect = higher value
# [12] = human astrocyte viability loss, single and combined drugs, cytotoxicity control for chromothriptic childhood tumor combination screen, cell-based, BGB or cisplatin IC20 combos (AID 1671460); conditions: Human astrocytes, drug combinations, stronger effect = higher value;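 further: cells exposed to compounds for 96 hours before viability readout; 0% = vehicle and 100% = killing control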
# [13] = growth inhibition of BT084 medulloblastoma cells, cell-based, ICGC_MB145, cisplatin and BGB IC40 combos (AID 1671461); conditions: drug combinations, stronger effect = higher value;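 further: cells exposed to drugs for 96 hours; 0% = vehicle DMSO and 100% = high DMSO full killing control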
# [14] = growth inhibition of RCMB18 medulloblastoma cells, cell-based, cisplatin and BGB IC40 combos (AID 1671462); conditions: stronger effect = higher value;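 further: cells exposed to compound for four days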
# [15] = growth inhibition of CRL1545 osteosarcoma cells, cell-based, cisplatin and BGB IC20 combos (AID 1671464); conditions: stronger effect = higher value;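 further: cells exposed to compound for 96 hours before readout; 0% = vehicle DMSO and 100% = high DMSO killing control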
# [16] = measured here: combination with BGB IC40, at 0.05 µM
# [17] = measured here: with BGB IC20 combination, at 0.5 µM
# [18] = measured here: with cisplatin IC20 combination, at 0.5 µM
# [19] = measured here: combination with cisplatin, at 0.5 µM
# [20] = measured here: combination with cisplatin, at 5 µM
smiles,measurement,setting,value
Cn1cnc2[nH]c(=O)[nH]c(=O)c21,inhibition,"[1]; at 0.5 µM, stronger effect = higher value",-31.2% (inactive)
same,inhibition,"[1]; measured here: combination with BGB IC20, at 0.005 µM",-23.8%
same,inhibition,"[1]; measured here: combination with BGB IC40, at 0.005 µM",-24.9%
same,inhibition,[1]; [16],-15.5%
same,inhibition,"[1]; measured here: combination with cisplatin, at 0.5 µM, stronger effect = higher value",-52.2%
same,inhibition,"[1]; measured here: combination with cisplatin, at 5 µM, stronger effect = higher value",-16.9%
same,inhibition,"[2]; BGB combo, at 5 µM",-14.9%
same,inhibition,[2]; at 0.5 µM,-29.3% (inactive)
same,inhibition,"[2]; cisplatin combo, at 5 µM",-9.77%
same,inhibition,[2]; [17],-37.1%
same,inhibition,[2]; [18],-7.77%
same,inhibition,"[2]; single agent, at 5 µM",-7.59%
same,inhibition,"[3]; BGB IC20 combo, at 0.005 µM",-15.3%
same,inhibition,"[3]; BGB IC40 combo, at 0.005 µM",-28.7%
same,inhibition,"[3]; BGB IC40 combo, at 0.05 µM",-16.7%
same,inhibition,[3]; at 0.5 µM,-24.9% (inactive)
same,inhibition,"[3]; cisplatin combo, at 0.05 µM",-16.7%
same,inhibition,"[3]; cisplatin combo, at 0.5 µM",-33.2%
same,inhibition,"[3]; cisplatin combo, at 5 µM",-13.6%
same,inhibition,"[3]; measured here: 5 uM single agent, at 5 µM",2.87%
same,inhibition,[4]; at 0.5 µM,-24.6% (inactive)
same,inhibition,[4]; [16],-0.159%
same,inhibition,[4]; [19],11.9%
same,inhibition,[4]; [20],-7.74%
same,inhibition,[5]; at 0.5 µM,-29.8% (inactive)
same,inhibition,"[5]; measured here: with BGB IC20, at 0.5 µM",-76.7%
same,inhibition,"[5]; measured here: with BGB IC20, at 5 µM",-27.8%
same,inhibition,"[5]; measured here: with cisplatin IC20, at 0.5 µM",0.051%
same,inhibition,"[5]; measured here: with cisplatin IC20, at 5 µM",18.6%
same,inhibition,"[5]; single agent, at 5 µM",-24.4%
same,inhibition,[6]; at 0.5 µM,-69.2% (inactive)
same,inhibition,"[6]; measured here: combination with BGB at IC20, at 0.5 µM",-77.5%
same,inhibition,"[6]; measured here: combination with cisplatin at IC20, at 0.5 µM",-102%
same,inhibition,[7]; at 0.5 µM,-10.2% (inactive)
same,inhibition,"[7]; measured here: combo with BGB at IC20, at 0.5 µM",-8.65%
same,inhibition,"[7]; measured here: combo with cisplatin at IC20, at 0.5 µM",-11.2%
same,inhibition,[8]; at 0.5 µM,-8.42% (inactive)
same,inhibition,"[8]; measured here: inhibition with BGB combination, at 0.05 µM",-20.6%
same,inhibition,"[8]; measured here: inhibition with cisplatin combination, at 0.05 µM",-21.4%
same,inhibition,[9]; at 0.5 µM,-6.27% (inactive)
same,inhibition,[9]; [19],-10.9%
same,inhibition,[9]; [20],-15.8%
same,inhibition,[10]; at 0.5 µM,-15.1% (inactive)
same,inhibition,"[10]; measured here: BGB combination, at 0.5 µM",-7.33%
same,inhibition,"[10]; measured here: BGB combination, at 5 µM",-1.97%
same,inhibition,"[10]; measured here: cisplatin combination, at 0.5 µM",-35.1%
same,inhibition,"[10]; measured here: cisplatin combination, at 5 µM",-7.26%
same,inhibition,"[11]; BGB combination, concentration series, at 5 µM",-2.15%
same,inhibition,[11]; at 0.5 µM,-8.08% (inactive)
same,inhibition,"[11]; cisplatin combination, concentration series, at 5 µM",4.95%
same,inhibition,[12]; at 0.5 µM,14% (inactive)
same,inhibition,"[12]; measured here: combo with BGB IC20, at 0.5 µM",17.9%
same,inhibition,"[12]; measured here: combo with cisplatin IC20, at 0.5 µM",4.38%
same,inhibition,[13]; at 0.5 µM,-17.3% (inactive)
same,inhibition,"[13]; cisplatin combination, at 0.5 µM",-7.22%
same,inhibition,"[13]; cisplatin combination, at 5 µM",-68.1%
same,inhibition,"[13]; measured here: BGB IC40 combination 0.05 uM, at 0.05 µM",-20.6%
same,inhibition,"[13]; single agent, at 5 µM",-30.4%
same,inhibition,[14]; at 0.5 µM,-15.8% (inactive)
same,inhibition,"[14]; cisplatin combo, at 5 µM",-20.1%
same,inhibition,"[14]; measured here: BGB IC40 combination, at 0.05 µM",-17.4%
same,inhibition,[14]; [19],-33.2%
same,inhibition,"[14]; single agent, at 5 µM",-24.4%
same,inhibition,[15]; at 0.5 µM,-15.4% (inactive)
same,inhibition,[15]; [17],4.76%
same,inhibition,[15]; [18],-25.6%
same,inhibition,"[15]; single agent, at 0.05 µM",-33.9%
same,inhibition,"[15]; single agent, at 5 µM",-5.96%
